Data as given in PubChem BioAssay AID434989 (The Scripps Research Institute Molecular Screening Center, 2010).
Among all 330,000 compounds or so, about 1,400 (0.42%) were called active. Many of the other results were omitted from the sample, so actives are more common in it than they were. Values without a mark were called inactive.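 The calls were made as follows: active = inhibition above its plate's threshold, mean inhibition of all tested compounds on the plate plus 3 SD (cut at about 37% in these data); inactive = the rest.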

Molecular target: Orexin/Hypocretin receptor type 1 (Homo sapiens) (UniProt O43613)
Sequence (O43613 whole entry, looked up): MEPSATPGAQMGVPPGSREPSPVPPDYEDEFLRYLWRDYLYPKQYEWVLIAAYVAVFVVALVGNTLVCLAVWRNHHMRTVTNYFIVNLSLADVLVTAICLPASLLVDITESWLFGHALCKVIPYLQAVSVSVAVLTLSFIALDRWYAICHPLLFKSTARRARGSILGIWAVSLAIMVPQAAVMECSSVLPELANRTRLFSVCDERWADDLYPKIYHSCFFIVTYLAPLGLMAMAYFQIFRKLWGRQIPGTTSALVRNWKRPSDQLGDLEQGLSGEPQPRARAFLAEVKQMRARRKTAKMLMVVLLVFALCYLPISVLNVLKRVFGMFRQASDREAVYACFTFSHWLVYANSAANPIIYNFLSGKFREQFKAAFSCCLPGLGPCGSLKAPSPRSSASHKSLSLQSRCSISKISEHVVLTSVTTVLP
Assay: OX1R (HCRTR1) antagonists, primary screen, fluorescence, CHO/OX1R cells, Fluo-8 calcium, orexin A (AID 434989);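 also: 0% = orexin A challenge wells and 100% = SB-334867-A antagonist wells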
Conditions: Fluo-8 calcium fluorescence, at 5 µM, active compounds read high

Going from `COc1cccc(-c2sc3ccc(OC)cc3c2-c2ccc(OCCN3CCCCC3)cc2)c1` to `CCOC(=O)C1=C(C)N(C[C@@H]2CC[C@@H](Cc3ccc(-c4ccccc4)cc3)O2)C(=O)NC1c1ccc([N+](=O)[O-])cc1` (stereo partly specified), the inhibition falls from 29.6% to -13%.

Going from `COc1ccc2[nH]c3c(c2c1)CCN1C(=O)C(CC(=O)NCCCN(C)C)C[C@H](C(=O)N2CCOCC2)[C@@]31CCC1CCCC1` (stereo partly specified) to `CC[C@]12c3[nH]c4ccc(OC)cc4c3CCN1C(=O)C(CC(=O)NCCN1CCOCC1)C[C@@H]2C(=O)N1CCN(C(=O)C2CC2)CC1` (stereo partly specified), the inhibition rises from -21.8% to -6.98%.

Compared with `O=C1CCC/C=C/C[C@@H](CC(=O)N(CCO)Cc2ccccc2)C(=O)NC[C@H](c2ccccc2)O1`, `O=C(C[C@H]1C/C=C\C[C@@H](NC(=O)OCC2c3ccccc3-c3ccccc32)C(=O)O[C@@H](c2ccccc2)CNC1=O)N[C@H](CO)Cc1ccccc1` is lower in inhibition: -18% for the first, -18.2% for the second.

Compared with `CCN(CC)c1ccc(/C=N/NC(=O)CNC(=O)c2cccnc2)cc1`, `Cc1ccc(C(=O)NCCNC(=O)c2cnccn2)cc1` is higher in inhibition: -5.59% for the first, -1.97% for the second.

First: O=C(CCCOc1ccccc1)NNC(=O)c1ccc(Cl)cc1
Second: O=C(CCC(=O)OCc1ccc(Cl)cc1)Nc1ccccc1
The inhibition of the first is lower: -15.2% for the first, -9.06% for the second.

Compared with `C=CC[C@H](CC(=O)NCCO)C(=O)N[C@@H](COC(=O)[C@@H](CC=C)Cc1ccc(F)cc1)Cc1c[nH]c2ccccc12`, `C=CC[C@@H](Cc1ccc(F)cc1)C(=O)OC[C@H]1CCCN1C(=O)[C@H](CC=C)CC(=O)N(CCO)Cc1ccccc1` is higher in inhibition: -17.6% for the first, 24.4% for the second.

Going from `O=C(NCCc1ccco1)c1ccc(OCc2cn3ccccc3n2)cc1` to `Cn1c2ccccc2c(=O)c2c(=O)n(Cc3ccco3)c(COc3ccccc3)nc21`, the inhibition rises from -20.6% to -11.8%.

Going from `CCCc1nc2c(c(=O)c3ccccc3n2C)c(=O)n1-c1cc(C)cc(C)c1` to `CC(C)CC1NC(=O)c2cc(Cl)ccc2-n2c1nc1ccccc1c2=O` (stereo unspecified), the inhibition rises from -30.9% to -24.4%.

First: CC[C@]12c3[nH]c4ccc(Cl)cc4c3CCN1C(=O)[C@@H](CC(=O)NCCCOC)C[C@@H]2C(=O)N1CCN(C(=O)C2CC2)CC1
Second: CN(C)C(=O)CCc1ccc2c3c([nH]c2c1)[C@]1(CCc2ccccc2)[C@@H](C(=O)N2CCCCC2)C[C@H](CC(=O)NCCC2=CCCCC2)C(=O)N1CC3
The inhibition of the first is lower: -13.7% for the first, -7.84% for the second.

First: CC(C)N(C(=O)[C@H]1C[C@H](CC(=O)NC(C)(C)C)C(=O)N2CCc3c([nH]c4ccc(Cl)cc34)[C@]12C)C(C)C
Second: COc1ccc(C)cc1S(=O)(=O)N1CCN(S(=O)(=O)c2cc(C(=O)O)ccc2C)CC1
The inhibition of the first is lower: -33.8% for the first, -8.92% for the second.

First: Cc1cccc(OCC(=O)NC(=S)Nc2ccccc2N2CCOCC2)c1
Second: O=C(COc1ccc(Cl)cc1)NC(=S)Nc1ccccc1N1CCOCC1
The inhibition of the first is higher: -22.4% for the first, -46.4% for the second.

First: Cc1ccc(O)c(NC(=O)COc2cc(C)ccc2C)c1
Second: COC(=O)c1ccc(C)c(NC(=O)Cn2c(C)csc2=O)c1
The inhibition of the first is higher: 2.38% for the first, -20% for the second.

Going from `CCC1CCCCN1C(=S)NC(=O)c1ccco1` (stereo unspecified) to `O=C(NC(=S)Nc1ccc(Br)cc1F)C1CCCCC1`, the inhibition falls from 5.19% to 0.61%.

Going from `O=C1NC(Cc2ccc(O)cc2)c2nc3ccc(Cl)cc3c(=O)n2-c2ccccc21` (stereo unspecified) to `O=C(O)CC1=C(Nc2ccccc2)C(=O)N(c2ccccc2)C1c1ccc(Cl)cc1` (stereo unspecified), the inhibition falls from -10% to -21.1%.

Compared with `CCC(C(=O)NCc1ccc(OC)cc1)n1nc(C)n2c(cc3occc32)c1=O` (stereo unspecified), `COc1ccc(CNC(=O)COC(=O)c2sccc2C)cc1OC` is higher in inhibition: -43.4% for the first, -11.2% for the second.

Going from `COc1ccc(CCNC(=O)c2cc3sccc3n2C)cc1OC` to `C/C=C/c1ccc(OCC(=O)NNC(=O)CN(C)S(=O)(=O)c2ccc(C)cc2)c(OC)c1`, the inhibition falls from -27.4% to -47.6%.

First: Cc1ccc(S(=O)(=O)N2CCN(c3ncnc4ccccc34)CC2)cc1
Second: Cc1ccc(S(=O)(=O)N2C[C@@H]3CCCC[C@@H]3[C@@H](C)[C@H]2c2cn(Cc3ccccc3)c3ccc(F)cc23)cc1
The inhibition of the first is higher: 38.9% for the first, 6.16% for the second.

Going from `Cc1cccc(NS(=O)(=O)c2ccc(C)c(C(=O)NCc3cccnc3)c2)c1` to `CN(c1ccccc1)S(=O)(=O)c1cccc(NC(=O)Cc2c(F)cccc2Cl)c1`, the inhibition rises from -9.11% to 11.3%.

Compared with `O=C(C[C@@H]1C/C=C\CCC(=O)OC[C@@H]2CCCN2C1=O)NCCO`, `O=C1C=CN2CCCC2CC1` (stereo unspecified) is higher in inhibition: -14.7% for the first, -11.6% for the second.

Going from `Cc1ccccc1NC(=S)NC(=O)Cc1ccc(Cl)cc1` to `S=C(NCC1COc2ccccc2O1)Nc1ccc(Br)cc1` (stereo unspecified), the inhibition falls from 17.1% to 15.9%.

Compared with `CC(=O)C[C@H](O)CC(=O)[C@@H]1OC(=O)[C@@H](C)C/C=C\Cc2ccccc21`, `CCOC(=O)Cn1c(=O)oc2cc(S(=O)(=O)N(C)Cc3ccco3)ccc21` is higher in inhibition: -24.4% for the first, -12% for the second.

Going from `CN(C(=O)c1cccc(NC(=O)Cc2ccc([N+](=O)[O-])cc2)c1)C1CCC1` to `O=C(COC(=O)Cc1ccc([N+](=O)[O-])cc1)NC1CCCCCC1`, the inhibition falls from -24% to -29.4%.

Compared with `COC(=O)[C@]1(Cc2ccccc2)N[C@H](CN(C)S(=O)(=O)c2ccc(OC(F)(F)F)cc2)[C@@H]2C(=O)N(Cc3ccccc3)C(=O)[C@@H]21`, `CCN(CC(=O)Nc1ccccc1OC)C(=O)Cn1cnc2ccccc2c1=O` is lower in inhibition: -14.3% for the first, -15.9% for the second.

Going from `Cc1cccn2c(=O)c(/C=C3\SC(=S)N(CC(C)C)C3=O)c(NCCCOC(C)C)nc12` to `CCOC(=O)N1CCN(C(=O)CSc2nc(=O)n3cccc(C)c3n2)CC1`, the inhibition rises from -8.49% to -4.53%.

Going from `c1ccc(-c2cc3c(NCC4COc5ccccc5O4)ncnc3s2)cc1` (stereo unspecified) to `Fc1ccc2cnc(-c3ccccc3)cc2c1`, the inhibition rises from -20% to -19.1%.

Going from `Cc1noc(C)c1NC(=O)Nc1cccc2c1O[C@H](CN(C)S(=O)(=O)c1c(C)noc1C)[C@@H](C)CN([C@H](C)CO)C2=O` to `COc1ccc(NC(=O)Nc2ccc3c(c2)C(=O)N([C@H](C)CO)C[C@H](C)[C@@H](CN(C)C(=O)Nc2ccc4c(c2)OCO4)O3)cc1`, the inhibition rises from -19.7% to 1.29%.

Compared with `CCN(C(=O)COC(=O)CCC(=O)c1cccs1)C1CCCCC1`, `O=C(COC(=O)COc1cccc(F)c1)NCC1CCCCC1` is lower in inhibition: -13.9% for the first, -16.8% for the second.

Going from `COc1ccc(/C=C/C(=O)OCC(=O)NC2CCCCCC2)cc1OC` to `COc1ccc(-c2nc3cc(C)ccn3c2NC2CCCCC2)cc1SC1CCCCC1`, the inhibition rises from -27.2% to 25.4%.

Going from `CCN(CC(=O)Nc1ccccc1OC)C(=O)CC1CC2CCC1C2` (stereo unspecified) to `O=C(COC(=O)CN1C(=O)C2CCCCC2C1=O)Nc1ccc(F)c(F)c1F` (stereo unspecified), the inhibition rises from -19.5% to -8.95%.

First: NS(=O)(=O)c1cccc(NC(=O)COC(=O)c2cc([N+](=O)[O-])ccc2N2CCCC2)c1
Second: O=C(COC(=O)/C=C/c1ccc(Br)o1)Nc1cccc(S(=O)(=O)N2CCOCC2)c1
The inhibition of the first is lower: -7.78% for the first, -6.48% for the second.

Going from `CC(=O)c1ccc(-c2ccc(Cn3c(C)nc4cc(N)c(C)nc43)cc2)cc1` to `Cc1cc(-c2csc(N)n2)c(C)n1Cc1ccccc1`, the inhibition rises from -25.1% to -19.7%.

First: CCOC(=O)/C=c1\s/c(=C\c2ccc(C#N)cc2)c(=O)n1CC(=O)Nc1cccc(C)c1C
Second: CN(C)S(=O)(=O)c1cccc(NC(=O)Cc2ccsc2)c1
The inhibition of the first is higher: 1.96% for the first, -7.6% for the second.

Going from `CSc1ccc(NC(=O)/C=C/C(=O)O)cc1` to `CC(C)(C)c1ccc(/C=C/C(=O)Nc2ncccn2)cc1`, the inhibition rises from -13% to -7.7%.

`O=C(NNS(=O)(=O)c1c(F)cc(F)c(Cl)c1F)C12CC3CC(CC(C3)C1)C2` gave an inhibition of 4.78%.

`CCN(CC)c1ccc(/C=N/NC(=O)c2cnccn2)c(O)c1` was tested, and the inhibition was 48.7% (active).
For `CCCc1nc2c(c(=O)c3ccccc3n2C)c(=O)n1C1CCCCCC1`, the inhibition was 41.5% (active).
`Cc1ccc(O)c(NC(=S)NC(=O)COc2ccc(Br)cc2)c1` was tested, and the inhibition was 78.4% (active).
`CCOc1ccc(CCNC(=O)C(CC)n2nc(C)n3c(cc4sccc43)c2=O)cc1OCC` (stereo unspecified) was tested, and the inhibition was 64.5% (active).
In the case of `Cc1ccc(C)c(S(=O)(=O)N2CCN(c3ncnc4sccc34)CC2)c1`, the inhibition is reported as 51.7% (active).
In the case of `O=C(Cc1ccc(Cl)cc1)NC(=S)Nc1ccccc1O`, the inhibition is reported as 61.6% (active).
With `CCOC(=O)CC1C(=O)NCCN1c1nc2c(C)cccn2c(=O)c1/C=C1\SC(=S)N(C(C)CC)C1=O` (stereo unspecified) the inhibition was 78.6% (active).
For `c1ccc2c(c1)OCC(CNc1ncnc3nc[nH]c13)O2` (stereo unspecified), the inhibition was 90.5% (active).
`CCCN(CC(=O)Nc1ccccc1OC)C(=O)CCC(=O)c1ccc(F)cc1` was tested, and the inhibition was 44.7% (active).
In the case of `O=C1C=C(c2ccc(Cl)cc2)C(=O)N1Nc1ccccc1`, the inhibition is reported as 53.2% (active).
`Cc1cc2nc3c(=O)n(Cc4ccccc4)c(=O)[nH]c3nc2cc1N` was tested, and the inhibition was 54.6% (active).
With `CN(c1ccccc1)c1ccc(/C=c2\s/c(=C(/C#N)C(=O)C(C)(C)C)n(Cc3ccco3)c2=O)cc1` the inhibition was 42% (active).
`COC(=O)c1sc(-c2ccc(C(C)(C)C)cc2)cc1NC(=O)/C=C/C(=O)O` was tested, and the inhibition was 55.5% (active).
In the case of `CN(c1ccccc1)S(=O)(=O)c1cccc(NC(=O)Cc2ccc(Cl)cc2)c1`, the inhibition is reported as 42.1% (active).
